# Compound activity (PubChem)
# CtBP-E1A blk: qHTS Assay for Inhibitors of the CtBP/E1A Interaction; CtBP / adenovirus E1A interaction (AlphaScreen); AlphaScreen GST-E1A/His-CtBP binding, 1536-well; hits give low values; activity change, % (no concentration beside the values); actives 0.49% (n = 340,000); in the data active = activity change below about -65%; inconclusive = mostly about -30% to -63%
#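 In 5 uL wells, 23 nL compound meets equimolar GST-E1A and His-CtBP (5X stock 125 nM each) for 2 h, 37 °C. Beads (5X, 50 ug/mL) then 1 h, 37 °C, dark.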
# Six1-Eya2 inh: qHTS Assay for Inhibitors of the Six1/Eya2 Interaction | Homeobox protein SIX1 (Homo sapiens) + Protein phosphatase EYA2 (Homo sapiens), … | AlphaScreen GST-Six1/His-Eya2 binding, biochemical; hits give low values | activity change, % (no concentration beside the values) | actives 0.56% (n = 360,000) | AID 651725, 2012; in the data active = activity change below about -65%; inconclusive = mostly about -30% to -63%
#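 Homogeneous AlphaScreen proximity assay pairing GST-Six1 with His-tagged Eya2 (added as 5X mix: 250 nM and 500 nM) in 50 mM Tris pH 8.0, 300 mM NaCl, 1 mM TCEP. Glutathione donor and nickel acceptor beads; 1 h, 37 °C, dark.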
# BAZ2B inh: qHTS Assay for Inhibitors of BAZ2B; Bromodomain adjacent to zinc finger domain protein 2B (Homo sapiens), Q9UIF8; AlphaScreen BAZ2B-H3K14Ac peptide displacement; Potency, µM (doses to about 114 µM), usual class: inhibitors; actives 4.4% (n = 360,000); AID 504333, 2011; note: nearly all actives have a fitted effect of over 60% in size
#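 BAZ2B (50 nM) with biotin-H3(5-23)K14Ac peptide (50 nM) in PBS pH 7.4, 0.01% Tween-20, preformed 30 min, then compound 30 min at room temperature; top concentration 110uM. AlphaScreen streptavidin donor/nickel chelate acceptor beads (10 ug/mL final), 20 min dark, signal read.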
# G9a inh: qHTS Assay for Inhibitors of Histone Lysine Methyltransferase G9a; Histone-lysine N-methyltransferase EHMT2 (Homo sapiens), Q96KQ7; G9a H3K9 monomethylation, AlphaScreen, 2 h; Potency, µM (titrated, usually from 102 µM), actives largely listed as inhibitors; actives 8.8% (n = 350,000); AID 504332, 2011; note: nearly all actives have a fitted effect of over 75% in size
# Target sequence (Q96KQ7 913-1193 limits assumed): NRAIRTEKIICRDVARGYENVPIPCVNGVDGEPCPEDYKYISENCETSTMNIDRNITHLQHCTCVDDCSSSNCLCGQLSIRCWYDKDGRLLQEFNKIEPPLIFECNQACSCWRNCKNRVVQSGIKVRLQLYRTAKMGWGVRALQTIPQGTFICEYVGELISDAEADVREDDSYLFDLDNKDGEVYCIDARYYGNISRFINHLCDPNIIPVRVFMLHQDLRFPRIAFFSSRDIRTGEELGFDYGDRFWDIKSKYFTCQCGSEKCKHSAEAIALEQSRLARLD
#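 Compounds were preincubated with 20 nM G9a for 15 min, after which biotinylated H3K9 peptide (500 nM) and SAM (20 uM) started a 2 h room-temperature reaction. Monomethylated product was quantified by antibody-based AlphaScreen chemiluminescence.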
# HP1b binding inh: HTS for Inhibitors of HP1-beta Chromodomain Interactions with Methylated Histone Tails; AID 540317, 2011; AlphaScreen HP1-beta / biotin-H3K9me3 peptide binding; Chromobox protein homolog 1 (Homo sapiens), P83916; Potency, µM (doses to about 114 µM), usual class: inhibitors; actives 0.56% (n = 390,000); note: nearly all actives have a fitted effect of over 70% in size
# Target sequence (P83916 whole entry, looked up): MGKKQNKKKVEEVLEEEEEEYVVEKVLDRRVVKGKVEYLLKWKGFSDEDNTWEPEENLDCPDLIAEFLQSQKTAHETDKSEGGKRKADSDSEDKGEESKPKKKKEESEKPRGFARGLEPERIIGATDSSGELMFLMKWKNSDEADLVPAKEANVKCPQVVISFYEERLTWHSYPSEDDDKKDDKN
#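 HP1-beta protein (50 nM final) preincubated 30 min at room temperature with biotinylated H3(1-18)K9me3 peptide (50 nM) in PBS pH 7.4, 0.01% Tween-20, then compound added for 30 min. AlphaScreen streptavidin donor/nickel chelate acceptor beads (10 ug/mL final), 30 min dark, luminescence read.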
# JMJD2A Tudor: qHTS Assay for Inhibitors of JMJD2A-Tudor Domain | actives 4.4% (n = 390,000) | AlphaScreen JMJD2A-Tudor / H3K4me3 peptide binding | Potency, µM (titrated, usually from 114 µM), hits mostly inhibitors; note: nearly all actives have a fitted effect of over 50% in size
# Numbers stand for hits; – = inactive; ? = inconclusive; · = no result shown; ! = not active in a repeat; [ ] = another dose, or the depositor's remark. Hits are enriched below; roughly 10% of the tested compounds scored in any of these assays. Unless noted, calls come from the whole dose curve; as a rule, active = well fitted inhibition curve with a large enough effect; inconclusive = small, poorly fitted or top-dose-only effect; inactive = no such curve, though single readings can be large or run the other way.
SMILES,CtBP-E1A blk,Six1-Eya2 inh,BAZ2B inh,G9a inh,HP1b binding inh,JMJD2A Tudor
Cn1cccc1/C=N/n1c(-c2ccc(Cl)cc2Cl)n[nH]c1=S,–,–,44.7µM,?,–,79.4µM
Cc1ccc(Cl)cc1NC(=O)c1ccc2snnc2c1,·,·,–,–,–,–
NC(=O)c1cc2ccccc2o/c1=N\NC(=O)c1ccccc1O,–,–,?,32µM,–,–
CCOc1cc(C(=S)N2CCCC2)ccc1OCc1ccccc1,–,–,–,–,–,–
COc1cccc(CNC(=O)c2cnc(N3CCCCC3)c3ccccc23)c1,·,·,–,–,–,–
C=CC(=O)N1C/C(=C/c2ccc(F)cc2)C(=O)/C(=C\c2ccc(F)cc2)C1,–,?,·,·,?,18µM
COc1cccc(/C=C2\SC(=S)N(C(Cc3ccccc3)C(=O)O)C2=O)c1 (stereo not drawn),–,–,?,45µM,–,–
CCOC(=O)C1=C(C)N(c2ccccc2)C(=O)C1CC(=O)O (stereo not drawn),–,–,–,18µM,–,–
Cc1c(Cn2ccnc2)c2ccccc2n1CCC(=O)O,·,·,·,–[12.7 µM],·,·
N#CC1(NC(=O)COC(=O)c2cc(O)c3ccccc3c2O)CCCCC1,–,–,50µM,4.5µM,?,25µM
CC(=O)c1c(C)oc2ccc(N(C(=O)Oc3ccccc3)S(=O)(=O)c3ccc(Cl)cc3)cc12,·,·,–,–,–,–
O=C(CCS(=O)(=O)c1ccccc1)N(CCCN1CCOCC1)c1nc2ccc(F)cc2s1,–,–,–,22.4µM,–,–
CN1CCC/C1=C1/C(=O)N(c2ccccc2)N=C1NC(=O)Nc1cccc(Cl)c1,·,–,–,–,–,20µM
Cc1ccc(C2=NN(CCC(=O)NCCCN3CCOCC3)C(=O)CC2)cc1,–,–,–,–,–,–
CCc1ccc(C(=O)NC(=S)Nc2ccc3c(c2)OCCO3)cc1,–,–,?,?,?,?
COc1cccc(CNC(=O)CCn2cccn2)c1,·,·,–,–,–,–
Cc1ccc(NC(=O)C(NC2CCCc3ccccc32)c2ccccc2)c([N+](=O)[O-])c1 (stereo not drawn),–,–,44.7µM,11.2µM,25.1µM,4.47µM
O[C@@H]1COC(Nc2ccc(N=Nc3ccccc3)cc2)C[C@@H]1O (stereo partly drawn),?,–,?,44.7µM,?,?
Cc1sc(N)c(C(=O)c2ccccc2Cl)c1C,–,–,44.7µM,–[12.7 µM],?,?
CC1CCN(S(=O)(=O)c2ccc3c(c2)CCC(=O)N3CC(=O)Nc2cccc(C#N)c2)CC1,·,·,50µM,–[12.7 µM],–,–
O=C1/C(=C\c2ccc3c(c2)OCO3)CCC/C1=C/c1ccc2c(c1)OCO2,–,–,25.1µM,14.1µM,–,?
COc1ccc(Nc2cc(NCCCO)c([N+](=O)[O-])c3nonc23)cc1,?,–,–,–,–,–
COc1cc(/C=C2\CC/C(=C\c3cc(OC)c(O)c(OC)c3)C2=O)cc(OC)c1O,–,–,50µM,2.5µM,?,45µM
